Measurements reported in the supplement of paper PMC4166925.
± gives the standard deviation of the averaged measurements. The full ranking holds about 33,000 sequences; the median of “E-score (dimensionless, -0.5 to 0.5)” is about -0.046, and the highest 2% start at about 0.36. This excerpt belongs to a sample that is enriched for the highest values.

Test system: T1, SpTbr T-box DNA-binding domain (GST fusion)
T1 sequence: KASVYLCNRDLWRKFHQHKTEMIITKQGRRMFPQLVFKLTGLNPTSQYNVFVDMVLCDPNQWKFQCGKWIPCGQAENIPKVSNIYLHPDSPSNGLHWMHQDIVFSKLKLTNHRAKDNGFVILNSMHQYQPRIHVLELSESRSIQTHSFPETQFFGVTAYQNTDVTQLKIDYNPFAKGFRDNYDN
Test: PBM E-score of 8-mer (E-score (dimensionless, -0.5 to 0.5)); Tbr is Tbrain of the sea star Patiria miniata (Pm) or the sea urchin Strongylocentrotus purpuratus (Sp); higher = stronger binding preference
Conditions: the construct has about 5 more residues each side
Description: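 Universal protein-binding microarray (Agilent AMADID 016060, 60-bp probes with a 35-bp variable region) incubated with 200 nM GST-fused Strongylocentrotus purpuratus Tbr T-box DNA-binding domain (residues 362-554) in PBS pH 7.5. Scored for every ungapped 8-mer (given with its reverse complement) as E-score (range -0.5 to 0.5; >0.45 counts as bound) and Z-score of median probe intensity. Two replicate arrays (datasets 1 and 2).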
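Also: protein at 200 nM in PBS on universal double-stranded arrays.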

| Sequence | PBM E-score of 8-mer |
| --- | --- |
| AGGTGGCG | 0.401 ± 0.011 |
| ATCACAGG | 0.227 ± 0.05 |
| ACAAGGTA | 0.0584 ± 0.021 |
| AAAGTGTT | 0.416 ± 0.035 |
| GCACTCCC | 0.128 ± 0.051 |
| AGTTGCTA | 0.239 ± 0.042 |
| AGCACCTG | 0.398 ± 0.0042 |
| CGAACACC | 0.321 ± 0.011 |
| AGGTGCTC | 0.012 ± 0.081 |
| CGTTCAAG | -0.167 ± 0.0076 |
| AACACATT | 0.383 ± 0.024 |
| CATGTGTC | 0.3458 ± 0.0021 |
| GCAGCGAA | 0.104 ± 0.068 |
| CGCGTTTA | 0.0979 ± 0.059 |
| CAAGTTCG | 0.0356 ± 0.0073 |
| AACCCCGC | 0.136 ± 0.034 |
| CGTTAACA | 0.4129 ± 0.0026 |
| ACCACACA | 0.248 ± 0.037 |
| GCCACCCC | 0.181 ± 0.081 |
| GGTGAAAC | -0.0179 ± 0.017 |
| ATTCGCAG | 0.33 ± 0.013 |
| ACTAGGAT | -0.2518 ± 0.0023 |
| CACACTTA | 0.447 ± 0.0064 |
| ACAACGAT | -0.00065 ± 0.016 |
| ACGCGAAG | 0.185 ± 0.027 |

| Sequence | PBM E-score of 8-mer |
| --- | --- |
| ACAGGTGA | 0.373 ± 0.0074 |
| AGAGGTGG | 0.285 ± 0.031 |
| CATCGACA | 0.222 ± 0.013 |
| AACTTGTC | 0.355 ± 0.03 |
| CGAGATAC | -0.0218 ± 0.054 |
| AACCTTCC | -0.169 ± 0.048 |
| AAAGGTCC | 0.0265 ± 0.0014 |
| CTCGGGTC | -0.0239 ± 0.0073 |
| CCGATAAA | -0.0119 ± 0.097 |
| GAATTGAA | -0.177 ± 0.099 |
| GGAGCAAC | 0.0231 ± 0.049 |
| GCTTCAAA | 0.0158 ± 0.019 |
| CCAAAGGA | -0.262 ± 0.032 |
| GCTAGCAC | 0.2678 ± 0.0018 |
| CACTTGCG | 0.387 ± 0.026 |
| ATGACGGA | -0.139 ± 0.0034 |
| AAGCGTGT | 0.288 ± 0.012 |
| AATAACAC | 0.294 ± 0.062 |
| ATCACCTG | 0.304 ± 0.022 |
| GACACATA | 0.359 ± 0.005 |
| AAAGTGAT | 0.205 ± 0.0065 |
| TATGTCAA | 0.159 ± 0.0082 |
| GGCTCACA | 0.161 ± 0.053 |
| CTTTCAAA | -0.203 ± 0.0062 |
| GGTGCCAA | 0.447 ± 0.0064 |

| Sequence | PBM E-score of 8-mer |
| --- | --- |
| ACGCGAGA | 0.219 ± 0.016 |
| CAGGTGCG | 0.454 ± 0.01 |
| CGTAAGTA | 0.169 ± 0.0079 |
| AGCTACAA | -0.161 ± 0.011 |
| CGCAACAC | 0.306 ± 0.024 |
| GACCTTGC | -0.153 ± 0.0056 |
| GATAGCCC | -0.217 ± 0.0042 |
| GCTCCTAC | 0.0646 ± 0.0047 |
| ATCCAGCC | -0.0901 ± 0.0022 |
| CGTGTCAC | 0.362 ± 0.034 |
| AGTTGTTC | 0.00852 ± 0.024 |
| GTGTGTTA | 0.318 ± 0.021 |
| AGCACCCG | 0.257 ± 0.011 |
| CGAAAACC | -0.297 ± 0.0092 |
| ACCCGAAC | -0.0199 ± 0.021 |
| AGTGTTCC | 0.0182 ± 0.013 |
| GAGTGCGC | -0.0493 ± 0.043 |
| AGATTAGC | 0.0489 ± 0.043 |
| GAATCAGA | -0.0679 ± 0.055 |
| AGGAGGGG | 0.0237 ± 0.0028 |
| CTTACGCC | 0.177 ± 0.0022 |
| ACTCACAC | 0.469 ± 0.0082 |
| AGTTGACG | 0.226 ± 0.0068 |
| ATAGGTGA | 0.284 ± 0.032 |
| ACGTGGGC | -0.0975 ± 0.06 |

| Sequence | PBM E-score of 8-mer |
| --- | --- |
| CGCGAAGC | 0.324 ± 0.033 |
| ATACAGGG | -0.276 ± 0.015 |
| GTGCTCTA | -0.178 ± 0.029 |
| ACTGTTAA | 0.261 ± 0.036 |
| CGCTACAA | 0.107 ± 0.069 |
| AGTCTCTC | -0.105 ± 0.029 |
| CCACACTA | 0.279 ± 0.029 |
| CGCTGTAC | -0.164 ± 0.046 |
| GCGTGAAA | 0.4597 ± 0.0039 |
| CTAGCACC | 0.415 ± 0.014 |
| GAGCTTCC | -0.129 ± 0.05 |
| GGGCGTAA | 0.131 ± 0.047 |
| GGTGCGAC | 0.452 ± 0.0081 |
| TGTGATAA | 0.377 ± 0.017 |
| CGTTTGGA | -0.0006 ± 0.068 |
| CAGATGCG | -0.139 ± 0.019 |
| CCAGTCAC | 0.0388 ± 0.0065 |
| GTCGACAC | 0.394 ± 0.018 |
| TATGTACA | -0.174 ± 0.083 |
| ATCAACAT | -0.111 ± 0.028 |
| ACAATGCG | 0.222 ± 0.025 |
| TCCTATCA | -0.0124 ± 0.0011 |
| CGTGCGAG | 0.373 ± 0.018 |
| CTTGACAC | 0.436 ± 0.0093 |
| GCTTTGCA | 0.0233 ± 0.069 |

| Sequence | PBM E-score of 8-mer |
| --- | --- |
| GAAGTAAA | -0.281 ± 0.027 |
| ATGTGTCG | 0.385 ± 0.011 |
| TAGACCCA | -0.101 ± 0.067 |
| GTGCCCCA | -0.0876 ± 0.0044 |
| ATTCTCAG | 0.0379 ± 0.094 |
| GACTGTCA | 0.144 ± 0.037 |
| AATCACAG | 0.06 ± 0.051 |
| ACGTTCAA | -0.145 ± 0.032 |
| AGGTGGCA | 0.432 ± 0.015 |
| CGTGTTGA | 0.3014 ± 0.0019 |
| ATGTGTGC | 0.299 ± 0.0091 |
| AACACTCC | 0.283 ± 0.039 |
| AACAACAC | 0.373 ± 0.013 |
| AGTCCTTG | -0.0449 ± 0.074 |
| TGCACCCA | -0.00634 ± 0.056 |
| AGCACCGC | -0.0167 ± 0.064 |
| TAAAGCTA | -0.171 ± 0.036 |
| AGGCTAAT | -0.255 ± 0.1 |
| AAGTGACG | 0.4 ± 0.0071 |
| ACGGTGAG | 0.0305 ± 0.02 |
| CGGTGTGA | 0.456 ± 0.0098 |
| GGTGTTAC | 0.4612 ± 0.0021 |
| CGGTGACA | 0.326 ± 0.026 |
| GGAGCTGA | -0.203 ± 0.042 |
| AGTGTGGA | 0.373 ± 0.035 |

| Sequence | PBM E-score of 8-mer |
| --- | --- |
| AACCTGTC | 0.248 ± 0.011 |
| ATATGTGA | 0.242 ± 0.055 |
| ACTGGTAC | -0.0857 ± 0.01 |
| CAGGACTA | -0.191 ± 0.029 |
| CGTGAGAC | 0.2491 ± 0.0021 |
| ATGTCACC | 0.323 ± 0.0098 |
| GAGCGCTA | 0.205 ± 0.021 |
| AGTTGACA | 0.4138 ± 0.001 |
| CGCACTGC | 0.104 ± 0.0094 |
| AAAGGTGC | 0.414 ± 0.01 |
| AGATTTCA | -0.0179 ± 0.064 |
| AACACTAG | 0.222 ± 0.049 |
| AATGAGGA | -0.334 ± 0.058 |
| AAACCTGT | 0.0331 ± 0.12 |
| CCACTTCC | 0.072 ± 0.0026 |
| GAGAATAC | -0.0812 ± 0.016 |
| CCGTGCCC | -0.244 ± 0.013 |
| CGTGTCAA | 0.4367 ± 0.0011 |
| GATCACGC | 0.359 ± 0.037 |
| CGACGCGA | 0.159 ± 0.068 |
| ATTCTCAC | 0.415 ± 0.015 |
| ATCGTCAA | 0.158 ± 0.0046 |
| CGCAGAGA | -0.217 ± 0.082 |
| CTGTAAAC | 0.132 ± 0.0059 |
| ACACACAT | 0.328 ± 0.0053 |

| Sequence | PBM E-score of 8-mer |
| --- | --- |
| CGTCCTGC | -0.234 ± 0.0096 |
| AGGGTGAG | 0.216 ± 0.048 |
| AATAGGTC | -0.154 ± 0.017 |
| CTGGTGTC | 0.312 ± 0.033 |
| AGTGTCAT | 0.405 ± 0.017 |
| CCCCTAGG | -0.0502 ± 0.012 |
| CGTTGTTA | 0.142 ± 0.034 |
| CCAACACC | 0.4264 ± 0.0023 |
| CTCTCAGA | -0.187 ± 0.0034 |
| GCCCACTA | -0.0422 ± 0.07 |
| GCAAGAGC | -0.0244 ± 0.092 |
| ACGCTGAG | -0.115 ± 0.075 |
| AGACGTAC | -0.0414 ± 0.071 |
| AGTCCTGG | -0.262 ± 0.021 |
| GGTGATAC | 0.221 ± 0.028 |
| CCACACCC | 0.414 ± 0.024 |
| ACACCAAA | 0.315 ± 0.013 |
| AGGTGGTA | 0.405 ± 0.011 |
| CGACCTGC | 0.177 ± 0.026 |
| AAGCTCTA | -0.245 ± 0.027 |
| TGCGCGAA | 0.349 ± 0.036 |
| GTGTGACA | 0.457 ± 0.0047 |
| AAAGAGGG | -0.0825 ± 0.036 |
